Screening results: PubChem BioAssay, National Center for Advancing Translational Sciences (NCATS)
Shown are actives, neighbours in structure and some others; about 2.4% of the full set was active somewhere.
D2 ag-1: activates the human D2 dopamine receptor; activation, % (test concentration not listed); DiscoveRx PathHunter D2 beta-arrestin, luminescence, 90 min; 100% = 57 uM dopamine signal; 0.084% of 360,000 active; AID 624465; in the data active = activation above about 40%; inconclusive = between about 15% and that limit
Target sequence (P14416 whole entry, looked up): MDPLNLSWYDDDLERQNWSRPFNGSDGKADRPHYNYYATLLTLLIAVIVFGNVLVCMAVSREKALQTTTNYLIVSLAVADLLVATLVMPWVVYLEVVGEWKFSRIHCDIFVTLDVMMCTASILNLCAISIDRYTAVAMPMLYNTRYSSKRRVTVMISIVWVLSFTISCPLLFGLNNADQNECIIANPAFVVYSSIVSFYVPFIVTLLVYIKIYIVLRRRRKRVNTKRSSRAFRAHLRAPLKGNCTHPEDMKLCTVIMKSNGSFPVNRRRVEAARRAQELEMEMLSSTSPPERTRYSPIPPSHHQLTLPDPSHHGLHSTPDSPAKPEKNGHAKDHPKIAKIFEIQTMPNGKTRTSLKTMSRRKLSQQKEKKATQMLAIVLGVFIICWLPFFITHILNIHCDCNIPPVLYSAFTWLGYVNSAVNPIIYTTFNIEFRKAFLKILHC
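DiscoveRx PathHunter D2 beta-arrestin cells (2,100/well) attached overnight, then compound-stimulated 90 min at 37 C in HBSS/10 mM HEPES/0.1% Tween-20 buffer; beta-galactosidase complementation read by luminescence after 1 h at ambient temperature. Dopamine 57 uM final (EC100) as control.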
D2 PAM-1: potentiates the human D2 dopamine receptor allosterically. P14416. DiscoveRx D2 beta-arrestin cells, luminescence, 90 min; 100% = 57 uM dopamine signal. potentiation, % (concentration not given with the values). 0.23% of 360,000 active; in the data active = potentiation above about 50%; inconclusive = mostly about 30% to 49%
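D2 cells co-treated with compound plus 50 nM dopamine (EC20) for 90 min at 37 deg C to detect potentiation. Beta-arrestin recruitment was read as enzyme-fragment luminescence after 1 h at ambient temperature. Full response was set by 57 uM dopamine.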
D2 ag-2: D2 dopamine receptor (human) agonism; 0.53% of 340,000 active; AID 485358; activation, % at 2 µM; P14416; HEK293 T-REx D2 cells, calcium flux agonist mode;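 active = activation over 3 SD above normal in the single-dose calcium agonist read, cut at about 30% in these data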
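HEK293 Trex D2 cells, tetracycline-induced, o/n 30 C 5% CO2; no-wash Ca dye, RT 30–90 min; 10-cycle baseline, 23 nl cpd added, kinetic Ca read 180 s; agonist hits = positive Ca response.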
D2 PAM-2: D2 dopamine receptor (human) potentiation | P14416 | HEK293 T-REx D2, calcium flux, EC20 dopamine potentiation | potentiation, % at 10 µM | 0.34% of 340,000 active | AID 485347;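 active = potentiation over 3 SD above the plate norm, cut at about 30% in these data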
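Tetracycline-induced Hek293 Trex D2 cells, force-coupled to calcium, loaded with no-wash calcium dye. Compound added with 180 s kinetic read for agonism, then EC20 dopamine and a further 180 s read for potentiation.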
D2 antag: D2 dopamine receptor (human) antagonism; AID 485344; HEK293 TREx D2 cells, calcium flux, dopamine EC80; inhibition, % at 10 µM; 2% of 340,000 active; in the data active = inhibition above about 30%; inactive = below that, where a call was filed
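Overnight-induced (tetracycline, 30 C) HEK293 T-REx cells carrying force-coupled D2 receive a no-wash calcium dye, then compound, then EC80 dopamine at 180 s; signals are read kinetically throughout.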
Hits are given with their value; i = inactive; ? = inconclusive; nt = not tested or not shown.

SMILES	D2 ag-1	D2 PAM-1	D2 ag-2	D2 PAM-2	D2 antag
CC(C)CCCN1CCN=C1Nc1ccccc1	i	i	i	i	39
CCOC(=O)c1c(C)[nH]c(C(=O)Cn2c(=O)oc3ccccc32)c1C	i	i	i	i	i
COc1ccc(Nc2ncc3c(n2)CC(c2ccc(C)cc2)CC3=O)cc1 (stereo not given)	i	i	i	i	36
CCN(CC)CCCC(C)n1c(C)cc(C(=O)NS(=O)(=O)c2ccc(C)cc2)c1C (stereo not given)	i	i	nt	nt	nt
CN(CC(=O)Nc1ccccc1C(F)(F)F)C(=O)c1ccccc1Sc1ccccc1C#N	i	i	i	i	i
COc1cccc(OC)c1C(=O)NCCSC1CCCCC1	i	i	i	i	41
O=C(Nc1cccc(F)c1)c1ccccc1	i	i	i	i	i
Nc1cc(=O)nc(SCC(=O)N2CCN(c3ccccc3)CC2)n1-c1ccccc1	i	i	i	i	i
COc1ccc2sc(-c3ccc(S(C)(=O)=O)cc3)c(-c3ccc(SC)cc3)c2c1	i	i	nt	nt	nt
CCOC(=O)CNC(=O)c1cccnc1Oc1ccc(Cl)cc1	i	i	i	i	i
CCN(CC)S(=O)(=O)c1ccc2c(c1)N(CC(=O)N1CCN(c3ccc(Cl)cc3)CC1)C(=O)CO2	nt	nt	i	i	nt
O=C(Nc1cccc(S(=O)(=O)N2CCCCC2)c1)c1ccc(N2CCCC2=O)cc1	i	i	i	51	i
Cc1cccc(C)c1NC(=O)C(=O)NCCCN1CCOCC1	i	i	nt	nt	nt
CC(C)OCCCNc1ncnc2c1nc1n2CCCC1	i	i	i	i	33
COc1ccc(C(=O)O/N=C(\N)Cc2ccc(Cl)c(Cl)c2)cc1OC	?	118	i	i	i
CCCCCOc1ccc(Cn2c(=O)oc3ccccc32)cc1	nt	nt	i	i	nt
O=c1c(O)c(-c2cccs2)oc2ccc(Cl)cc12	i	i	93	i	51
O=C(Nc1ccc(Cl)cc1)c1ccc(-n2cnnc2)cc1	nt	nt	i	i	nt
C[C@@H]1NC(=O)[C@H](CCCN=C(N)N)NC(=O)c2cc([N+](=O)[O-])cc(I)c2OCC[C@@H](C(N)=O)NC1=O	nt	nt	i	i	32
Nc1nccc(-c2ccc(-n3cccc3)cc2)n1	i	i	i	50	i
CCOC(=O)c1cc2c(=O)n3ccccc3nc2n(Cc2ccco2)c1=NC(=O)c1cccc(F)c1	nt	nt	nt	i	nt
Cc1ccc(NC(=O)Cn2nnc(C(=O)NCCc3ccccc3)c2N)cc1	nt	nt	i	i	nt
CC(=O)N1CCN(Cc2nc3cc([N+](=O)[O-])ccc3n2C)CC1	i	i	nt	nt	nt
Cc1ccc(-n2cc(CNC(C)c3cnn(C)c3C)c(-c3ccc(F)cc3)n2)cc1 (stereo not given)	i	i	i	i	i
CN=c1scc(-c2ccc([N+](=O)[O-])cc2)n1/N=C/c1ccco1	i	i	i	i	i
SMILES	D2 ag-1	D2 PAM-1	D2 ag-2	D2 PAM-2	D2 antag
O=C(CCCSc1ccc(Cl)cc1)Nc1cc(S(=O)(=O)N2CCOCC2)ccc1O	i	i	i	i	i
CCOC(=O)Cn1nnnc1CN1CCN(c2ccc(OC)cc2)CC1	i	i	i	i	i
O=C1CCSc2ccc(Cl)cc2N1Cc1cccc(Cl)c1	i	i	i	i	33.3
O=C1c2ccccc2C(=O)N1CC1c2ccccc2CCN1S(=O)(=O)c1cnc[nH]1 (stereo not given)	i	i	i	i	46.4
COC(=O)C1=C(C)Nc2nnnn2C1c1cccnc1 (stereo not given)	i	i	nt	nt	nt
CCN(CC)C(=O)N1CCN(Cc2ccc3c(c2)OCO3)CC1	i	i	33	i	i
Cn1c(=O)c2[nH]c(N3CCCCC3)nc2n(C)c1=O	i	i	i	i	i
Cc1ccc(C)c(Cn2cnc3c(cnn3-c3ccc(F)cc3)c2=O)c1	nt	nt	nt	i	nt
O=C(NCCCN1CCCC1=O)Nc1ccc([N+](=O)[O-])cc1	i	i	i	i	34.8
Cc1cc(C)cc(OCCCOc2cccc3cccnc23)c1	i	i	i	i	33
COC(=O)c1ccc(C)c(NC(=O)c2ccc(CN3CCc4ccccc4C3)cc2)c1	i	i	i	i	78
CCOc1cc(CNc2ncnc3nc[nH]c23)ccc1OC	i	i	i	i	37.6
c1ccc(-c2nccc(-c3ccc(-n4cnc5ccccc54)cc3)n2)cc1	i	i	i	i	i
CC(=O)C1CCC2C3CCC4=CC(=O)CCC4(C)C3(Br)C(=O)CC12C (stereo not given)	i	61.3	nt	nt	nt
CCCCn1nnc(NC(=O)c2ccc(-c3ccccc3[N+](=O)[O-])o2)n1	i	i	i	i	52
CCC1CCCCN1CC(=O)c1c(C)[nH]c2cc(C)ccc12 (stereo not given)	i	i	i	i	33
O=C(NNC(=O)c1ccc(F)cc1F)c1ccc2c(c1)OCO2	i	i	i	i	37
CC1(C(=O)NC2CCN(Cc3ccccc3)CC2)CCN1Cc1ccc(OC(F)(F)F)cc1 (stereo not given)	i	i	nt	nt	nt
O=C(Cn1c(NCCO)nc2ccccc21)c1ccc([N+](=O)[O-])cc1	i	i	i	i	30
CC1(C)Cc2c(sc(/N=C/N3CCCCCC3)c2C#N)C(C)(C)N1	i	i	i	i	i
Cc1ccc(NC(=O)c2cc([N+](=O)[O-])ccc2NCc2cccnc2)cc1	i	i	i	i	33
COC(=O)/C=C1\SC(=Nc2ccc(Cl)c(Cl)c2)NC1=O	i	i	i	nt	i
CC(CNC(=O)c1cc(-c2ccccc2)n[nH]1)c1ccccc1 (stereo not given)	nt	nt	i	i	nt
O=C1C=C(Nc2ccc(Cl)cc2)CC(c2ccc(Cl)cc2)C1 (stereo not given)	i	i	i	i	48
CC(=O)Oc1ccc(CN2C(=O)C(CCc3ccccc3)ON=C2c2cnccn2)cc1 (stereo not given)	i	i	nt	nt	nt
SMILES	D2 ag-1	D2 PAM-1	D2 ag-2	D2 PAM-2	D2 antag
CN1CCN(CCC(=O)N2c3ccccc3Sc3ccc(C(F)(F)F)cc32)CC1	i	i	i	i	i
Cc1ccccc1NC(=O)Cc1nnc(NC(=O)Nc2ccccc2F)s1	i	i	i	i	i
O=C1C2CCCCN2C(=O)N1CCCCN1CCN(c2ccc(F)cc2)CC1 (stereo not given)	i	i	i	i	i
O=C(NCCCN1CCN(c2cccc(Cl)c2)CC1)c1ccc(N2CCCC2=O)cc1	i	i	i	i	i
O=[N+]([O-])c1nn(-c2cccc(Cl)c2)n(O)c1=NCc1cccnc1	?	59	i	i	i
O=S1(=O)CCOC[C@H](c2ccccc2)N1Cc1ccccc1	i	i	i	i	30
CC(C)CN1CCC(=O)N([C@H](CSc2ccc(Br)cc2)Cc2ccccc2)CC1	i	i	i	i	36
CCOC(=O)N1CCC(NC(=O)c2ccc(CS(=O)c3ccc(Cl)cc3)o2)CC1 (stereo not given)	i	i	i	i	i
